Pf Dd2 growth: blocks in vitro growth of P. falciparum Dd2. Potency, µM (highest dose often 28.9 µM), hits mostly inhibitors. 4.3% of 120,000 active. AID 1347417. P. falciparum Dd2 growth, SYBR Green, 72 h; active = well fitted inhibition curve with a large enough effect; also: nearly all actives have a fitted effect of over 65% in size
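Readout: SYBR Green fluorescence, 485 nm excitation, 535 nm emission, after ~16 h lysis at 37C. Before that, Dd2-infected red cells (2.5% hematocrit) grew 72 h with compound, 29 uM top final concentration.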
Of the large screens only hits and unclear results are named; the others gave an inactive call. This is one part of a sample in which hits are shown more often than they occur.

Cc1ccc(C(=O)N2CCC(CCC(=O)N3CCN(c4ccccn4)CC3)CC2)cc1	none
CC(C)NC(=O)N1CCC(c2noc(-c3ccccc3)n2)C1 (configuration not stated)	none
CCCNC(=O)CCSc1nc(-c2ccc3c(c2)OCO3)cc(C(F)(F)F)n1	Pf Dd2 growth 5µM
COc1ccc(CN2CCc3nc(C(C)C)nc(-c4ccc(O)cc4)c3C2)cc1	Pf Dd2 growth 8.9µM
O=C(NC1CCCCC1)N1Cc2[nH]cnc2C[C@H]1c1nc(-c2ccncc2)no1	Pf Dd2 growth 12.6µM
CCOC(=O)C1=C(C)N=C2SC=C(CC(=O)Nc3ccc(C)c(C)c3)N2C1c1cccc(OC)c1 (configuration not stated)	Pf Dd2 growth 8.9µM
c1csc(-c2nc3ccccn3c2Nc2ccc3c(c2)OCCO3)c1	none
CCCC12CN3CC(CCC)(CN(C1)C3c1ccc(OC(C)C)cc1)C2=O (configuration not stated)	none
O=C(c1nccc2ccccc12)N1CCC2(CC1)NCCc1c2[nH]c2ccccc12	Pf Dd2 growth 4µM
Cc1noc([C@@H](C)NC(=O)NC2(c3ccccc3)CCOCC2)c1C(=O)O	none
CC(NC(=O)C1CCN(S(=O)(=O)c2ccc3c(c2)oc(=O)n3C)CC1)c1ccccc1 (configuration not stated)	none
Cc1ccc(C(=O)N2CCc3sc(C(=O)O)cc3C2)cc1	none
COCC(=O)N[C@@H]1CN(C(=O)c2ccc(OC)cc2OC)CC[C@@H]1CO	none
CCCCOc1ccc(C(=O)N2CCC(c3n[nH]c(=O)n3Cc3ccc(C)cc3)CC2)cc1	none
O=C(c1ccccc1F)N1CC2(Cc3ccccc3NC2=O)C1	none
Cc1cc2cc(C(=O)N3CCCC(OCc4ccccn4)C3)ccc2o1 (configuration not stated)	none
Cc1cccc(OCC(=O)NCc2ccc3c(c2)CCN3C(=O)c2ccccc2)c1	Pf Dd2 growth 10µM
Cc1ccc(-c2cc3c(ccn3C(C)C)c(C(=O)NCc3c(C)cc(C)[nH]c3=O)n2)cn1	Pf Dd2 growth 7.1µM
COCCOC1CCOC2(CCN(C(=O)c3cc(C)nn3C)CC2)C1 (configuration not stated)	none
O=C(NCCc1cccs1)C1CN(S(=O)(=O)c2cccnc2)CC12CCCCC2 (configuration not stated)	none
O=C1CC(c2ccccc2)N(C(=O)CNC(=O)c2ccccn2)CCCCCCN1 (configuration not stated)	none
COc1ccc(CC(=O)N2[C@@H]3CC[C@H]2CC(NC(=O)c2ccc(F)cc2)C3)cc1OC (some centres not stated)	none
CCc1noc(-c2cn(C3CCN(C(=O)c4ccc(F)cc4)CC3)nn2)n1	none
COc1cccc(OCCCCn2c(-c3ccc(Cl)cc3)nc3ccccc3c2=O)c1	Pf Dd2 growth 10µM
Cc1ccc(CN2CCC(CNc3nccc(-c4ccccn4)n3)CC2)o1	none
Cc1ccn2c(Nc3ccc(F)cc3)c(-c3ccc(C)o3)nc2c1	Pf Dd2 growth 10µM
Cc1ccc2nc(-c3cccs3)c(Nc3ccc4c(c3)OCCO4)n2c1	none
O=C(C1CCCCC1)N1CCCC2(CN[S+](=O)([O-])c3cccnc3O2)C1 (configuration not stated)	none
COC(=O)N1CCN(Cc2cc(=O)c3cc(F)ccc3[nH]2)CC1	none
CN(C)C(=O)N1CCC2(CCC(=O)N(CC3CCCO3)C2)CC1 (configuration not stated)	none
CCOc1cc(C(=O)NC2CCN(c3cc(-c4cccs4)[nH]n3)C2)cc(OCC)c1OCC (configuration not stated)	none
COCCNC(=O)c1coc(COc2ccc3c(c2)C(c2ccc(C)cc2)N(C(=O)C2CC2)CC3)n1 (configuration not stated)	none
CCc1ccccc1NC(=O)c1ccc2c(c1)N(Cc1cc(C)ccc1C)C(=O)c1ccccc1S2(=O)=O	Pf Dd2 growth 7.08µM
COc1ccc(CNC(=O)c2cc(-c3ccc(OC)cc3)nc3n[nH]c(-c4cccc([N+](=O)[O-])c4)c23)cc1	none
CC(C)NC(=O)N1CCCCCNC(=O)CC1c1ccccc1 (configuration not stated)	none
NC(=O)[C@@H]1CCCN1CC[C@H]1CN(C(=O)c2ccc(F)cc2)CC[C@H]1CC(=O)O	none
C=CCn1cc2c3c(cccc31)[C@H](CC(C)C)N[C@H](C(=O)NCc1ccccc1OC)C2	none
COc1cccc(-c2ccc(NC(=O)C3CCCN3C(=O)Cn3cccn3)cc2)c1 (configuration not stated)	none
N[C@@H]1CC[C@@H]1NC(=O)c1cnc(-c2cccnc2)nc1	none
COc1ccc(NC(=O)c2sc3nc(-c4ccc(OC)cc4)cc(C(F)(F)F)c3c2N)cc1	none
Cc1ccc(-c2cc3c(=O)n(CCNC(=O)c4ccc(N(C)C)cc4)ccn3n2)c(C)c1	Pf Dd2 growth 10µM
COC(=O)c1scc(-c2ccc(C)cc2)c1S(=O)(=O)N1CCN(c2ccccc2)CC1	none
Cc1cc(C)n(CCCNC(=O)c2cc(COc3ccc4sc(C)nc4c3)on2)n1	none
Cc1c(Cl)cccc1-n1ncc(C(=O)N2CCN(C)CC2)c1C1CCN(C(=O)OC(C)(C)C)CC1	none
Cc1ccc(Cl)cc1N1CCN(C(=O)c2ccc3c(c2)N(Cc2ccc(F)cc2)CCS3)CC1	Pf Dd2 growth 7.9µM
CCOc1ccc2c(c1)c(=O)c(C(=O)c1ccc3c(c1)OCO3)cn2Cc1ccc(F)cc1	none
Cc1cccc(C)c1NC(=O)Cn1cc(C(=O)c2ccco2)c2ccccc21	none
O=C1CCCN1CC(=O)N1C[C@@H](COCC2CC2)[C@H](c2ccncc2)C1	none
COc1ccc(-c2cc(C[C@@H]3CC[C@H](O)[C@@H](CNC(=O)NCc4ccccc4)O3)no2)cc1	none
COc1ccc(-n2c(CCN)n[nH]c2=O)cc1OC	none
COC(=O)CNC(=O)NCCc1ncc(C)n1C1CCCC1	none
COC(=O)c1c(NC(=O)c2ccc(OC)cc2OC)sc2c1CCCCC2	none
COc1ccc(NC(=O)c2c(NCc3ccc(C)o3)sc3c2CCC(C)C3)cc1 (configuration not stated)	Pf Dd2 growth 8.9µM
COC1C(=O)N(CC2CC2)C12CCN(C(=O)c1cnccn1)CC2 (configuration not stated)	none
COC(=O)c1c(SCC(=O)Nc2cc(C)cc(C)c2)[nH]c2ccccc2c1=O	none
O=C(Nc1ccc2nc(SCC(=O)N3CCc4ccccc43)sc2c1)c1ccc(Cl)cc1	none
Cc1nnc([C@@H]2CC(F)(F)CN2C(=O)c2occc2C)o1	none
CCCN(CCC)CCCNC(=O)c1cn(CC)c2ccc(S(=O)(=O)N(C)C3CCCCC3)cc2c1=O	none
C[S+](=O)([O-])N1CCC(Cn2ccc3c(N4CCOCC4)nc(-c4cncnc4)cc32)CC1	none
Cc1cccc(C)c1NC(=O)CSc1nc2ccccc2c2nc(CCc3c(C)n[nH]c3C)nn12	none
COC(=O)CC1c2cc(OC)c(OC)cc2CCN1C(=O)Nc1ccc(C)cc1Cl (configuration not stated)	none
COc1cccc(N2C(=O)OCC23CCN(Cc2cccc(F)c2)C3)c1 (configuration not stated)	none
N#Cc1c(Nc2cccc(F)c2)sc(C(=O)c2ccc(Cl)cc2)c1N	none
CCc1ccccc1NC(=O)Cn1c(N(C)Cc2ccccc2)nc(C)cc1=O	none
O=C(Cc1ccc(F)cc1)NC1CCN(c2ccccc2)C1=O (configuration not stated)	none

Assay outcomes deposited in PubChem BioAssay by National Center for Advancing Translational Sciences (NCATS).
